# Assay results reported in the supplement of paper PMC8728848.
# The sample as a whole holds a higher share of the strongest signals than the screen did.
# What was measured:
# Assay in all cases: glycan array binding signal (z-score within array); higher = stronger binding
# Conditions in all cases: glycan notation: IUPAC condensed, linker removed
# [1] = target: Gal(b1-4)GlcNAc(b1-3)Gal(b1-4)GlcNAc(b1-3)Gal(b1-4)GlcNAc(b1-3)Gal(b1-4)GlcNAc(b1-3)Gal(b1-4)GlcNAc(b1-2)Man(a1-3)[Gal(b1-4)GlcNAc(b1-3)Gal(b1-4)GlcNAc(b1-3)Gal(b1-4)GlcNAc(b1-3)Gal(b1-4)GlcNAc(b1-3)Gal(b1-4)GlcNAc(b1-2)Man(a1-6)]Man(b1-4)GlcNAc(b1-4)[Fuc(a1-6)]GlcNAc
# Method in brief: (§1)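 The binding signal is a Z-score computed within each array and averaged over linkers. Arrays of the same protein sequence at different concentrations or buffers were also averaged together. Data originate from 3228 arrays in the Consortium for Functional Glycomics database, kept only where the protein sequence was available.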
# [2] = target: Gal(b1-4)GlcNAc(b1-3)Gal(b1-4)GlcNAc(b1-3)Gal(b1-4)GlcNAc(b1-3)Gal(b1-4)GlcNAc(b1-3)Gal(b1-4)GlcNAc(b1-2)[Gal(b1-4)GlcNAc(b1-3)Gal(b1-4)GlcNAc(b1-3)Gal(b1-4)GlcNAc(b1-3)Gal(b1-4)GlcNAc(b1-3)Gal(b1-4)GlcNAc(b1-6)]Man(a1-6)[Gal(b1-4)GlcNAc(b1-3)Gal(b1-4)GlcNAc(b1-3)Gal(b1-4)GlcNAc(b1-3)Gal(b1-4)GlcNAc(b1-3)Gal(b1-4)GlcNAc(b1-2)Man(a1-3)]Man(b1-4)GlcNAc(b1-4)[Fuc(a1-6)]GlcNAc
# Method in brief: as §1
# [3] = target: Gal(b1-4)GlcNAc(b1-3)Gal(b1-4)GlcNAc(b1-3)Gal(b1-4)GlcNAc(b1-3)Gal(b1-4)GlcNAc(b1-3)Gal(b1-4)GlcNAc(b1-3)Gal(b1-4)GlcNAc(b1-2)Man(a1-3)[Gal(b1-4)GlcNAc(b1-3)Gal(b1-4)GlcNAc(b1-3)Gal(b1-4)GlcNAc(b1-3)Gal(b1-4)GlcNAc(b1-3)Gal(b1-4)GlcNAc(b1-3)Gal(b1-4)GlcNAc(b1-2)Man(a1-6)]Man(b1-4)GlcNAc(b1-4)GlcNAc
# Method in brief: as §1
# [4] = target: Gal(b1-4)GlcNAc(b1-6)GalNAc
# Method in brief: as §1
# GalNAc6S(b1-4)GlcNAc = target: GalNAc6S(b1-4)GlcNAc
# Method in brief: as §1
# [5] = target: GlcNAc(a1-4)Gal(b1-4)GlcNAc
# Method in brief: as §1
# [6] = target: GlcNAc(b1-2)[GlcNAc(b1-4)]Man(a1-3)[GlcNAc(b1-4)][GlcNAc(b1-2)[GlcNAc(b1-6)]Man(a1-6)]Man(b1-4)GlcNAc(b1-4)GlcNAc
# Method in brief: as §1
# [7] = target: GlcNAc(b1-2)[GlcNAc(b1-6)]Man(a1-6)[GlcNAc(b1-4)][GlcNAc(b1-2)Man(a1-3)]Man(b1-4)GlcNAc(b1-4)GlcNAc
# Method in brief: as §1
# GlcNAc(b1-3)Gal(b1-4)Glc = target: GlcNAc(b1-3)Gal(b1-4)Glc
# Method in brief: as §1
# [8] = target: GlcNAc(b1-3)Gal(b1-4)GlcNAc(b1-3)Gal(b1-4)GlcNAc(b1-3)Gal(b1-4)GlcNAc(b1-2)Man(a1-3)[GlcNAc(b1-3)Gal(b1-4)GlcNAc(b1-3)Gal(b1-4)GlcNAc(b1-3)Gal(b1-4)GlcNAc(b1-2)Man(a1-6)]Man(b1-4)GlcNAc(b1-4)[Fuc(a1-6)]GlcNAc
# Method in brief: as §1
# [9] = target: GlcNAc(b1-3)Gal(b1-4)GlcNAc(b1-3)Gal(b1-4)GlcNAc(b1-3)Gal(b1-4)GlcNAc(b1-3)Gal(b1-4)GlcNAc(b1-2)Man(a1-3)[GlcNAc(b1-3)Gal(b1-4)GlcNAc(b1-3)Gal(b1-4)GlcNAc(b1-3)Gal(b1-4)GlcNAc(b1-3)Gal(b1-4)GlcNAc(b1-2)Man(a1-6)]Man(b1-4)GlcNAc(b1-4)GlcNAc
# Method in brief: as §1
# [10] = target: GlcNAc(b1-3)Gal(b1-4)GlcNAc(b1-3)Gal(b1-4)GlcNAc(b1-3)Gal(b1-4)GlcNAc(b1-3)Gal(b1-4)GlcNAc(b1-2)Man(a1-3)[GlcNAc(b1-3)Gal(b1-4)GlcNAc(b1-3)Gal(b1-4)GlcNAc(b1-3)Gal(b1-4)GlcNAc(b1-3)Gal(b1-4)GlcNAc(b1-2)Man(a1-6)]Man(b1-4)GlcNAc(b1-4)[Fuc(a1-6)]GlcNAc
# Method in brief: as §1
# [11] = target: GlcNAc(b1-3)Gal(b1-4)GlcNAc(b1-3)Gal(b1-4)GlcNAc(b1-3)Gal(b1-4)GlcNAc(b1-3)Gal(b1-4)GlcNAc(b1-2)[GlcNAc(b1-3)Gal(b1-4)GlcNAc(b1-3)Gal(b1-4)GlcNAc(b1-3)Gal(b1-4)GlcNAc(b1-3)Gal(b1-4)GlcNAc(b1-6)]Man(a1-6)[GlcNAc(b1-3)Gal(b1-4)GlcNAc(b1-3)Gal(b1-4)GlcNAc(b1-3)Gal(b1-4)GlcNAc(b1-3)Gal(b1-4)GlcNAc(b1-2)Man(a1-3)]Man(b1-4)GlcNAc(b1-4)[Fuc(a1-6)]GlcNAc
# Method in brief: as §1
# [12] = target: Man(a1-2)Man(a1-3)[Man(a1-6)]Man(a1-6)[Man(a1-2)Man(a1-3)]Man(b1-4)GlcNAc(b1-4)GlcNAc
# Method in brief: as §1
# [13] = target: Neu5Ac(a2-3)Gal(b1-4)GlcNAc6S
# Method in brief: as §1
# [14] = target: Neu5Ac(a2-3)[Neu5Ac(a2-6)]GalNAc
# Method in brief: as §1
# [15] = target: Neu5Ac(a2-6)Gal(b1-4)GlcNAc
# Method in brief: as §1
# [16] = target: Neu5Ac(a2-6)Gal(b1-4)GlcNAc(b1-2)[Neu5Ac(a2-6)Gal(b1-4)GlcNAc(b1-4)]Man(a1-3)[GlcNAc(b1-4)][Neu5Ac(a2-6)Gal(b1-4)GlcNAc(b1-4)Man(a1-6)]Man(b1-4)GlcNAc(b1-4)GlcNAc
# Method in brief: as §1
# [17] = target: Neu5Ac(a2-6)Gal(b1-4)GlcNAc(b1-3)Gal(b1-4)GlcNAc
# Method in brief: as §1
# [18] = target: Neu5Ac(a2-6)Gal(b1-4)GlcNAc(b1-3)Gal(b1-4)GlcNAc(b1-3)Gal(b1-4)GlcNAc
# Method in brief: as §1
# [19] = target: Neu5Ac(a2-6)Gal(b1-4)GlcNAc(b1-3)Gal(b1-4)GlcNAc(b1-3)[Neu5Ac(a2-6)Gal(b1-4)GlcNAc(b1-3)Gal(b1-4)GlcNAc(b1-6)]GalNAc
# Method in brief: as §1
# [20] = target: Neu5Ac(a2-8)Neu5Ac(a2-3)Gal(b1-4)Glc
# Method in brief: as §1
# [21] = target: Neu5Ac(a2-8)Neu5Ac(a2-8)Neu5Ac(a2-3)Gal(b1-4)Glc
# Method in brief: as §1
# [22] = target: Neu5Gc(a2-3)Gal(b1-4)[Fuc(a1-3)]GlcNAc
# Method in brief: as §1
# Neu5Gc(a2-6)GalNAc = target: Neu5Gc(a2-6)GalNAc
# Method in brief: as §1
binder,measurement,setting,value
DrGal3 (Danio rerio) (protein) MDLSDALDAPPQQNNQQAGGPVWPGQPANPVWPGQPANPTWPGQPNQPAWPGQPNQQWPGQPGQPTAPGWPGPAPQTGPYGAPGQAPQVLTVPLDFPLQNGAYNKMLITINGEVKPNAKQFTVNLRRGNDIAFHINPRFSEGGKPVIVRNSMIGNNWGREERELPSFPFVPGKPFEMKILITDTEYKVAVNKSHLLEFKHRVFELNQITGLSIYNDVTLSTVNVETLQ,glycan array binding signal (z-score),[1],4.37
same,glycan array binding signal (z-score),[2],5.52
same,glycan array binding signal (z-score),[3],5.72
same,glycan array binding signal (z-score),[4],-0.192
same,glycan array binding signal (z-score),GalNAc6S(b1-4)GlcNAc,-0.282
same,glycan array binding signal (z-score),[5],-0.256
same,glycan array binding signal (z-score),[6],-0.297
same,glycan array binding signal (z-score),[7],-0.243
same,glycan array binding signal (z-score),GlcNAc(b1-3)Gal(b1-4)Glc,-0.284
same,glycan array binding signal (z-score),[8],6.12
same,glycan array binding signal (z-score),[9],5.4
same,glycan array binding signal (z-score),[10],5.55
same,glycan array binding signal (z-score),[11],3.29
same,glycan array binding signal (z-score),[12],-0.249
same,glycan array binding signal (z-score),[13],-0.189
same,glycan array binding signal (z-score),[14],-0.275
same,glycan array binding signal (z-score),[15],-0.257
same,glycan array binding signal (z-score),[16],-0.234
same,glycan array binding signal (z-score),[17],-0.25
same,glycan array binding signal (z-score),[18],0.971
same,glycan array binding signal (z-score),[19],-0.107
same,glycan array binding signal (z-score),[20],-0.271
same,glycan array binding signal (z-score),[21],-0.195
same,glycan array binding signal (z-score),[22],-0.086
same,glycan array binding signal (z-score),Neu5Gc(a2-6)GalNAc,-0.254
